Assay results reported in ChEMBL document CHEMBL1201862, “PubChem BioAssay data set” (2004).
Out of some 350,000 compounds screened, about 1,200 (0.34%) were called active. About 3% were inconclusive and are not listed. No cut-off for these calls is given here. This excerpt belongs to a sample that is enriched for actives.

The compounds below were run against DNA repair nuclease/redox regulator APEX1 (Homo sapiens) (UniProt P27695) (assay: qHTS Assay for Inhibitors of the Human Apurinic/apyrimidinic Endonuclease 1 (APE1).).
Chain of DNA repair nuclease/redox regulator APEX1 (Homo sapiens) (P27695 whole entry): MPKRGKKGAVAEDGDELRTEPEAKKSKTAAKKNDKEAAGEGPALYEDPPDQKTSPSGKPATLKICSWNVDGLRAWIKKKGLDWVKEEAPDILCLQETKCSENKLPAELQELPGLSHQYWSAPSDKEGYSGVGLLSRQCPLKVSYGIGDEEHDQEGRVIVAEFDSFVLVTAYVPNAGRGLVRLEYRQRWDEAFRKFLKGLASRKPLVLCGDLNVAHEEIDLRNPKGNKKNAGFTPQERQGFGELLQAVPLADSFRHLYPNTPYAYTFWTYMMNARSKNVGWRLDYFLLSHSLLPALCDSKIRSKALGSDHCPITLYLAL
Assay type: functional

Structure (SMILES)	Potency
O=C(Cn1c(=S)[nH]c2ccccc2c1=O)N1CCN(c2ccc(F)cc2)CC1	794 µM (active)
CC(=O)OCC(NC(=O)C(Cc1c[nH]c2ccccc12)NC(=O)OC(C)(C)C)C1OC(n2cc(C)c(=O)[nH]c2=O)C(OC(C)=O)C1OC(C)=O (stereo not drawn)	inactive
O=C(O)c1cc(-c2ccc(F)cc2F)ccc1O	inactive
